TDP1 inh: blocks human tyrosyl-DNA phosphodiesterase 1 | Q9NUW8 | recombinant TDP1, AlphaScreen DNA substrate cleavage | Potency, µM (top dose mostly 130 µM), without a hit: at the highest dose activity change, negative = inhibition, actives largely listed as inhibitors | hit rate 0.28% among 350,000 | AID 485290; note: potency is the fitted concentration of half-maximal effect; % is set by controls: 0 for no effect and ±100 for the full control effect; nearly all actives have a fitted effect of over 40% in size
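Enzyme-compound mixtures sat 15 min at room temperature, followed by a 5 min reaction with 15 nM final substrate and 10 min with AlphaScreen beads. Recombinant human Tdp1 was used at 1 nM final.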
CtBP-E1A inh: blocks the CtBP interaction with E1A; AlphaScreen GST-E1A/His-CtBP binding, 1536-well; hits give low values; activity change, % (test concentration not listed); hit rate 0.49% among 340,000; AID 651724; in the data active = activity change below about -65%; inconclusive = mostly about -30% to -63%; note: % is set by controls: 0 for no effect and ±100 for the full control effect
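Steps: dispense buffer (Tris pH 8.0, NaCl 300 mM, TCEP 1 mM, BSA, Tween 20); add 5X protein mix (GST-E1A, His-CtBP, 125 nM each); pin 23 nL compound; 2 h at 37 °C, dark; add 5X beads (50 ug/mL); 1 h; read.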
Six1-Eya2 blk: Six1/Eya2 interaction inhibition; AlphaScreen GST-Six1/His-Eya2 binding, biochemical; hits give low values; hit rate 0.56% among 360,000; AID 651725; activity change, % (concentration not given with the values); Q15475+O00167; in the data active = activity change below about -65%; inconclusive = mostly about -30% to -63%; note: % is set by controls: 0 for no effect and ±100 for the full control effect
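Homogeneous AlphaScreen proximity assay pairing GST-Six1 with His-tagged Eya2 (added as 5X mix: 250 nM and 500 nM) in 50 mM Tris pH 8.0, 300 mM NaCl, 1 mM TCEP. Glutathione donor and nickel acceptor beads; 1 h, 37 °C, dark.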
HP1b binding inh: HP1-beta chromodomain-methylated histone interaction inhibition. P83916. hit rate 0.56% among 390,000. AID 540317. AlphaScreen HP1-beta / biotin-H3K9me3 peptide binding. Potency, µM (doses to about 114 µM), inactives show at the top dose activity change, negative = inhibition, usual class: inhibitors; note: potency is the fitted concentration of half-maximal effect; nearly all actives have a fitted effect of over 70% in size
Target sequence (P83916 whole entry, looked up): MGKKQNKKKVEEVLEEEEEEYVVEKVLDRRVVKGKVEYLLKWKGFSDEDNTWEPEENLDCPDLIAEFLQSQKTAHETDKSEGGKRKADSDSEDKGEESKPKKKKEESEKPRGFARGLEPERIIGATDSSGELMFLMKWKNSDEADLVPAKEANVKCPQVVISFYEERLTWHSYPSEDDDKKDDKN
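Compound inhibition of the preformed complex between 50 nM HP1-beta and 50 nM biotinylated H3K9me3 peptide was read by AlphaScreen. Buffer was PBS pH 7.4 with 0.01% Tween-20. Incubations ran 30 min at room temperature, with 10 ug/mL donor/acceptor beads.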
JMJD2A Tudor inh: inhibitors of human JMJD2A Tudor domain; O75164; AlphaScreen JMJD2A-Tudor / H3K4me3 peptide binding; Potency, µM (top dose mostly 114 µM), without a hit: top-dose activity change, negative = inhibition, usual class: inhibitors; hit rate 4.4% among 390,000; AID 504339; note: potency is the fitted concentration of half-maximal effect; % is set by controls: 0 for no effect and ±100 for the full control effect; nearly all actives have a fitted effect of over 50% in size
BAZ2B inh: inhibitors of human BAZ2B bromodomain; Q9UIF8; AlphaScreen BAZ2B-H3K14Ac peptide displacement; Potency, µM (highest dose often 114 µM), for the others: at the top dose activity change, negative = inhibition, most hits filed as inhibitors; hit rate 4.4% among 360,000; note: potency is the fitted concentration of half-maximal effect; % is set by controls: 0 for no effect and ±100 for the full control effect; nearly all actives have a fitted effect of over 60% in size
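Multi-concentration screen (max 110 uM) measuring displacement of acetylated histone H3 peptide from BAZ2B by AlphaScreen, using 50 nM protein, 50 nM peptide and 10 ug/mL streptavidin donor plus Ni-chelate acceptor beads.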
* = called active by the depositor; ? = inconclusive; . = no result given; [ ] = dose if it differs, or a comment. Sampled rows, rich in hits. Any-hit rate of the full collection: about 5.3%. Unless noted, calls come from the whole dose curve; as a rule, active = well fitted inhibition curve with a large enough effect; inconclusive = small, poorly fitted or top-dose-only effect; inactive = no such curve, though single readings can be large or run the other way.

SMILES	TDP1 inh	CtBP-E1A inh	Six1-Eya2 blk	HP1b binding inh	JMJD2A Tudor inh	BAZ2B inh
CN(C)CCCN(C(=O)COc1ccccc1)c1nc2cc3c(cc2s1)OCCO3	4.3%	.	-8.3	11.5%[57 µM]	-18.8%	-16.8%
O=C(O)c1cnn2c1C(=O)N(Cc1cccs1)CC2	.	24.1	-10.9	31.6µM*	?	22.4µM*
Cc1cccc(OCCCCn2nnc3sc4c(c3c2=O)CCC(C)C4)c1 (stereo not drawn)	.	.	.	60.7%	70.8µM*	?
Cc1ccc(S(=O)(=O)Nn2c(C)nnc2-n2nc(C)cc2C)cc1	0.0%	1.2	-24.6	5.2%	50.1µM*	70.8µM*
COc1ccccc1CN(C)CC(=O)Nc1ccc(Cl)cc1C(F)(F)F	-5.4%	24.5	27.1	?	3.55µM*	50.1µM*
Cc1nc(CC(=O)N/N=C/c2ccc(OCC(=O)O)cc2)cs1	.	44.1	18.6	74.2%	-28.1%	?
Brc1ccc(N/N=C(/N=Nc2nn[nH]n2)c2ccccc2)cc1	11.0%	.	?	12.6µM*	12.6µM*	11.2µM*
CC1=Nn2c(nnc2-c2ccccn2)SC1	4.4%	-17.7	-19.0	32.2%	22.4µM*	50.1µM*
C=CCOc1c(Br)cc(CNn2c(C)n[nH]c2=S)cc1OC	4.7%	-1.1	0.0	?	89.1µM*	-30.4%
COc1ccc2cc(CNc3ccc(C)cc3)c(=O)n(CC(=O)Nc3ccc(OC)c(Cl)c3)c2c1	11.3%	.	.	21.4%	-11.4%	-14.0%
O=c1c2ccccc2nc(COc2ccccc2)n1/N=C/c1cc([N+](=O)[O-])ccc1O	-0.6%	-4.9	-88.9*	13.0%	-27.5%	-3.9%
COc1ccc(S(=O)(=O)Nc2cccc3cccnc23)cc1	-2.4%	.	.	14.0%	-6.2%	.
Cn1cnnc1SCC(=O)c1ccc(OC(F)F)cc1	-1.1%	5.0	3.4	16.8%	31.6µM*	1.0%
C/C(=N\NC(=O)CNc1cccc(C(F)(F)F)c1)c1ccc(Br)cc1	0.0%	-2.0	-13.7	22.0%	2.1%	-7.9%
CCOc1cc(N2CCOCC2)c(OCC)cc1NC(=O)Cc1cccc2ccccc12	5.7%	?	?	-16.8%	?	22.4µM*
O=C(c1ccco1)N1CCN(Cc2ccc(F)cc2)CC1	.	4.5	-1.6	?	20µM*	79.4µM*
COc1ccc(CNC(=O)c2cc(-c3cccc(Cl)c3)on2)cc1	8.2%	.	.	35.7%	-0.7%	2.7%
O=C(CCCSc1ccccc1)Nc1nc(-c2ccco2)c(-c2ccco2)s1	8.2%	-23.2	?	28.2µM*	39.8µM*	22.4µM*
COc1ccc(CCNC(=O)c2cc3c(=O)oc4ccc(C)cc4c3s2)cc1OC	5.8%	.	.	26.7%	-1.3%	-3.4%
N=C1/C(=C\c2ccc(SCc3ccccc3)o2)C(=O)N=C2SC=NN12	4.9%	.	-16.0	23.7%	-31.0%	-20.3%
COc1cccc(/C=N/NC(=O)C(=O)NCc2ccco2)c1O	9.3%	-97.3*	-89.3*	27.1%	?	3.1%
O=[N+]([O-])c1ccccc1/C=C/C=N/n1c(-c2cc(-c3ccccc3)n[nH]2)n[nH]c1=S	2.4%	-0.6	?	1.1%	50.1µM*	-32.3%
CCN(CC)c1ccc(C=Nc2ccc(C)cc2C)c(O)c1	3.6%	0.0	12.6	32.9%	-10.0%	-14.8%
COc1cccc(C(=O)OCCNC(=O)c2cccnc2)c1	.	7.4	8.6	54.7%	-14.1%	-5.5%
COc1cc(/C=C/C=C2/CC/C(=C/C=C/c3ccc(O)c(OC)c3)C2=O)ccc1O	.	-0.7	?	?	56.2µM*	.
SMILES	TDP1 inh	CtBP-E1A inh	Six1-Eya2 blk	HP1b binding inh	JMJD2A Tudor inh	BAZ2B inh
Cc1cc(NC(=O)CN(C)S(=O)(=O)c2ccc3c(c2)CCCC(=O)N3)ccc1Br	3.2%	.	.	-6.7%	-17.2%	8.7%[57.1 µM]
C#CCOCCOCCOCCNc1nc(N2CCN(C(=O)[C@H](CCC(=O)O)n3cc(C(N)CC(C)C)nn3)CC2)nc(N2CCN(C(=O)[C@H](CCC(=O)O)n3cc(C(N)[C@H](C)CC)nn3)CC2)n1 (stereo partly drawn)	0.0%	.	1.7	27.2%	79.4µM*	50.1µM*
COc1cc2c(cc1OC)C(c1ccccc1)N(C(=O)c1ccco1)CC2 (stereo not drawn)	-7.8%	-1.0	-17.0	8.8%	-28.9%	-36.5%
CCC(=O)O[C@@H]1[C@H](C)O[C@H](O[C@H]2[C@@H](N(C)C)[C@H](O)[C@@H](O[C@@H]3[C@@H](CC=O)C[C@@H](C)[C@@H](O)/C=C\C=C/C[C@@H](C)OC(=O)C[C@@H](OC(=O)CC)[C@H]3OC)O[C@H]2C)C[C@]1(C)O	4.8%[56.1 µM]	.	.	.	.	.
COc1cccc2oc(SC)cc(=O)c12	7.1%[234 µM]	.	.	.	.	.
COCCNCCCOc1ccc(C)cc1Br	11.9%	.	7.3	-17.7%	20µM*	56.2µM*
COc1cc(CN2CCCC(C)C2)cc([N+](=O)[O-])c1O (stereo not drawn)	-1.0%	-6.0	-11.1	1.9%	-10.9%	-8.9%
COc1ccccc1CNC(=O)CCNS(=O)(=O)c1ccc2[nH]c(=O)oc2c1	2.0%	-1.0	1.8	1.1%	39.8µM*	2.7%
C=CCn1c(SCC(=O)NC2CC2)nnc1-c1ccccn1	4.0%	-1.6	0.0	38.6%	14.5%	?
Cc1cc(/C=C2\SC(=S)NC2=O)c(C)[nH]1	10.8%	-16.8	-27.9	-22.5%	?	44.7µM*
CC(=O)c1cccc(NS(=O)(=O)c2cccc(S(=O)(=O)c3ccc(Br)cc3)c2)c1	4.0%[12.3 µM]	.	.	36.6%	-11.4%	0.6%
N#Cc1ccccc1NC(=O)C(=O)NCCc1csc(-c2ccc(C(F)(F)F)cc2)n1	0.0%	.	.	29.7%[57 µM]	2.9%	2.3%
Fc1ccccc1N1CCN(CC2CCCCC2)CC1	.	7.3	16.6	?	20µM*	79.4µM*
O=C1c2cc(Br)ccc2O[C@@H](c2ccc3c(c2)OCO3)[C@@H]1O	9.3%	.	.	.	.	.
CC(=O)Nc1nonc1-c1nnc(SCC(=O)Nc2cc(C)cc(C)c2)n1-c1ccccc1	0.5%	.	.	33.4%	-8.9%	-6.5%
